Test results: the supplement of paper PMC11732987, “Enantioselective OTUD7B fragment discovery through chemoproteomics screening and high-throughput optimisation” (Communications Chemistry, 2025)

How the values were obtained:
Test in all cases: log2 ratio of Biotin-Ahx-Ub-VS probe labelling (fragment/DMSO); higher = less target engagement (more negative = stronger competition), active = hit call of the paper (q ≤ 0.05, log2 ratio ≤ -1)
Conditions in all cases: compound concentration: 200 uM; treatment time: 3 h
USP34 = USP34 (UniProt Q70CQ2)
USP34, sequence (Q70CQ2 whole entry, the tested form may be a part): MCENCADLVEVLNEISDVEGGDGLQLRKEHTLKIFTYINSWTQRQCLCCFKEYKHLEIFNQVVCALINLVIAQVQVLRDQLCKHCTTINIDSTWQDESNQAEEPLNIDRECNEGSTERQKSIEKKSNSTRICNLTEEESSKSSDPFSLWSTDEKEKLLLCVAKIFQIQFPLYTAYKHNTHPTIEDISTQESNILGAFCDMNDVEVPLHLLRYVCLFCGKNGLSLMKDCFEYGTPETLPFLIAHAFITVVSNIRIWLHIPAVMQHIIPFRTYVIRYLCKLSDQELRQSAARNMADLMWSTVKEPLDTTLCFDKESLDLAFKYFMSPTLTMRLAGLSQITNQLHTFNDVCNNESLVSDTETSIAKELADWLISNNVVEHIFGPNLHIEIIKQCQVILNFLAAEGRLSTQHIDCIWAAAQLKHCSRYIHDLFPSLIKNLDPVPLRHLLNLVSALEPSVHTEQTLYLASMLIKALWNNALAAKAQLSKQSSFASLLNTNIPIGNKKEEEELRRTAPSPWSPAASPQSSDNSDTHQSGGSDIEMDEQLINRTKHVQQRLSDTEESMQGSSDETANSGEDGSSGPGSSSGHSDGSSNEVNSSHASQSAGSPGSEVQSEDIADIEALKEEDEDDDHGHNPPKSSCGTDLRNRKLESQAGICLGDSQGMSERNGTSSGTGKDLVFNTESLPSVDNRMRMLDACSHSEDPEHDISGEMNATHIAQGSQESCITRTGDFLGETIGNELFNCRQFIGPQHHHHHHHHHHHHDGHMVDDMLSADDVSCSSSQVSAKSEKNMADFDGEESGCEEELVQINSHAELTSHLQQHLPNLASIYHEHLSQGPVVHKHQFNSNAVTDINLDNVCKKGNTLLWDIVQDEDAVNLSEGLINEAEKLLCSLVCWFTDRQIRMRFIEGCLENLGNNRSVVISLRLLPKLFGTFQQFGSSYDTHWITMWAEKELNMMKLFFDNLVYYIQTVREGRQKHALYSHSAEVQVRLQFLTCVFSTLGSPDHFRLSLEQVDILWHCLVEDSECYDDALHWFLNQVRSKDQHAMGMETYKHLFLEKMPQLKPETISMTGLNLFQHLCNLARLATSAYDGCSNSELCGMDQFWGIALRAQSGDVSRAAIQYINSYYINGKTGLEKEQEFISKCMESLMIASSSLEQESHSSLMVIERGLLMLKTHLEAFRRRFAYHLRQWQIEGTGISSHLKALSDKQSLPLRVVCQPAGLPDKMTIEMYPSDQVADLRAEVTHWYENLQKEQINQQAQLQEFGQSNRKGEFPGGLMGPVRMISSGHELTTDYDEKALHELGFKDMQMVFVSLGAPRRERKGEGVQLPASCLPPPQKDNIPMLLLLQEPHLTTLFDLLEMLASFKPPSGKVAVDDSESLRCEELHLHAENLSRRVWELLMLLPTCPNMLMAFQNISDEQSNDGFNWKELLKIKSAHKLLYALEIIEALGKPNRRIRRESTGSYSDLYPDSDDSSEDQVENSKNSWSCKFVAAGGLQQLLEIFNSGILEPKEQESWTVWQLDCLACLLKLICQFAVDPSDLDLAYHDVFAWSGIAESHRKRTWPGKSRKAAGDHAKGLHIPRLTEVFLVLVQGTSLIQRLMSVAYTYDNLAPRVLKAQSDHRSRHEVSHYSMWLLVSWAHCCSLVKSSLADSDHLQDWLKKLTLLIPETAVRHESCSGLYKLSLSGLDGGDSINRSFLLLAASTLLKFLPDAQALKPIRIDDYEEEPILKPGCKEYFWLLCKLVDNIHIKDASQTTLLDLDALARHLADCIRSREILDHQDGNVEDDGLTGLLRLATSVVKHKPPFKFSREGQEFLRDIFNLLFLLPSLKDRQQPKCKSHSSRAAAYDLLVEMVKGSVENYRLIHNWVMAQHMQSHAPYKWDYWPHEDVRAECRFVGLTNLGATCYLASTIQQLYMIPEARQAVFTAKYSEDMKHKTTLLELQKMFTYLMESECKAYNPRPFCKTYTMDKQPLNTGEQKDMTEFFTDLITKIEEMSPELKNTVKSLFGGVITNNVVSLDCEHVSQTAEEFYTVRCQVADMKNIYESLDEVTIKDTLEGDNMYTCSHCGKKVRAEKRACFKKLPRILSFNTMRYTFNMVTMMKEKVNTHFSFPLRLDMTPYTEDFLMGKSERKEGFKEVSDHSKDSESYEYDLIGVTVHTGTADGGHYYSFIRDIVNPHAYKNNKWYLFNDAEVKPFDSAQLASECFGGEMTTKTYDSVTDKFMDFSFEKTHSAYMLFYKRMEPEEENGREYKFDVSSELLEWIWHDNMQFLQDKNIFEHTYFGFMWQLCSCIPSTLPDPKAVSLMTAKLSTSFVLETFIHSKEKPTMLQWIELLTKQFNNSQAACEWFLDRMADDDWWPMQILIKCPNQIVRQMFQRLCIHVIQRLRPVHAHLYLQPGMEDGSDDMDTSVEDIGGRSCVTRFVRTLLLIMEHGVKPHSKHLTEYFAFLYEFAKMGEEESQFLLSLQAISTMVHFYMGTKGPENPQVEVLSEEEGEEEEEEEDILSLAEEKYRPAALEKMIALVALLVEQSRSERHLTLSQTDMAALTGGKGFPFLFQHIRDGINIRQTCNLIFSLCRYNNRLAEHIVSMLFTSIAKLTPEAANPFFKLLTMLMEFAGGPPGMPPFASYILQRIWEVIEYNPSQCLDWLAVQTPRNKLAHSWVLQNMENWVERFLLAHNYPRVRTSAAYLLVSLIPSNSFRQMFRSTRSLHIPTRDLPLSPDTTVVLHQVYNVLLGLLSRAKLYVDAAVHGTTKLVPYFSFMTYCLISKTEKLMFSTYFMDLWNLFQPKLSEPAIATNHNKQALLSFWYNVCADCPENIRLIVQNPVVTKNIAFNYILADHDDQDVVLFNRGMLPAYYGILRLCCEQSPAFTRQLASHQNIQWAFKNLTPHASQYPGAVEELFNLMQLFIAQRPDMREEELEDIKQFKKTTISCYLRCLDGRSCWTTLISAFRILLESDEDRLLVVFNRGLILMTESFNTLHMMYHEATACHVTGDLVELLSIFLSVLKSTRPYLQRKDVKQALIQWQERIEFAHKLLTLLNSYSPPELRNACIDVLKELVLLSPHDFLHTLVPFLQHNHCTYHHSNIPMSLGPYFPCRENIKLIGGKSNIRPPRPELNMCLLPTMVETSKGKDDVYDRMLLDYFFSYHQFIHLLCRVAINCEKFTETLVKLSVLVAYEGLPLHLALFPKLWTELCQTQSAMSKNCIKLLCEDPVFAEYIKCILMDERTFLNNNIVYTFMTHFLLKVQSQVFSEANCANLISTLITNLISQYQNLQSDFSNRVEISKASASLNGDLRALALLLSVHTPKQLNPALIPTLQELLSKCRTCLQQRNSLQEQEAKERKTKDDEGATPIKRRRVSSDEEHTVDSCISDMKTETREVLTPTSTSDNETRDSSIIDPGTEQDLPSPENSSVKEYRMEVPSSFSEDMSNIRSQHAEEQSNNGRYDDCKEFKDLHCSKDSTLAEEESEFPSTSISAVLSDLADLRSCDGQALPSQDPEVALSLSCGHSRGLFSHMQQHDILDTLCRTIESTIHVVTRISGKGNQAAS
Outline: (§1)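 HEK293T lysate (495 µg per sample, in Tris/CHAPS/IGEPAL buffer with protease inhibitors) was exposed in triplicate for 3 h to fragment at 200 µM or to vehicle, then to Biotin-Ahx-Ub-VS at 0.5 µM final for 1 h. Labelled DUBs were enriched on NeutrAvidin, digested with LysC and trypsin, and analysed by diaPASEF LC-MS/MS. Spectronaut label-free quantities were normalised to the global median, and values are average log2 ratios of fragment over vehicle from an unpaired t-test. Only proteins with ≥2 unique peptides were used.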

USP36 = target: T1, USP36 (UniProt Q9P275)
T1 sequence (whole entry): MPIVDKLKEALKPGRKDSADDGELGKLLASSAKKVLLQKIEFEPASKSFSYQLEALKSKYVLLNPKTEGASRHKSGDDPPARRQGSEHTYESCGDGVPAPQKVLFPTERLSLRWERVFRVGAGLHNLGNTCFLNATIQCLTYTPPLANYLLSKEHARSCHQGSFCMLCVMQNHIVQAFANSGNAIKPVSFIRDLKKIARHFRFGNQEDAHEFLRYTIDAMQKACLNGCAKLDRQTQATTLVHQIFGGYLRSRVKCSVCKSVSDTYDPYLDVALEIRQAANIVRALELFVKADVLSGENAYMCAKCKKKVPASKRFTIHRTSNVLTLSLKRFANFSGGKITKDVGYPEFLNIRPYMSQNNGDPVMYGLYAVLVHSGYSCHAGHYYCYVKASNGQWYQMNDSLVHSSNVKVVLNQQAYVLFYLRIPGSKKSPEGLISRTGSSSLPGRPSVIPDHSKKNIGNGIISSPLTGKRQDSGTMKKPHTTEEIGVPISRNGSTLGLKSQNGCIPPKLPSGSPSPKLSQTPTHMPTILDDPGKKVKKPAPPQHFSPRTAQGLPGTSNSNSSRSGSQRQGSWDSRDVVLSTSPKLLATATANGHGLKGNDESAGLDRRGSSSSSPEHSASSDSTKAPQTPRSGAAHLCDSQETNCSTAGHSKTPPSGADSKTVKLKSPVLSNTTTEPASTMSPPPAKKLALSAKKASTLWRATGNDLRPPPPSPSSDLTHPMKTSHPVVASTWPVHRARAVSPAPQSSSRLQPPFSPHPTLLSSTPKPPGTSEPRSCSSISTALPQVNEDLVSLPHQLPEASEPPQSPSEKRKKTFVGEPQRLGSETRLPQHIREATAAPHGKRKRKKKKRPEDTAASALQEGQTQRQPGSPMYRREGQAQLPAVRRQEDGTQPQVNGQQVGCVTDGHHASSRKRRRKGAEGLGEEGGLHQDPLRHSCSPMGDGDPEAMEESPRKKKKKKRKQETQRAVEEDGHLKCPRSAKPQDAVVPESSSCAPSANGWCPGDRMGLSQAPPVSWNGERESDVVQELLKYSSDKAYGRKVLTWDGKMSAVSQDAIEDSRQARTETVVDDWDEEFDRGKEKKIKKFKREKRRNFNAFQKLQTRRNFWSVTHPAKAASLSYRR
Outline: as §1

USP38 = target: T2, USP38 (UniProt Q8NB14)
T2 sequence (whole entry): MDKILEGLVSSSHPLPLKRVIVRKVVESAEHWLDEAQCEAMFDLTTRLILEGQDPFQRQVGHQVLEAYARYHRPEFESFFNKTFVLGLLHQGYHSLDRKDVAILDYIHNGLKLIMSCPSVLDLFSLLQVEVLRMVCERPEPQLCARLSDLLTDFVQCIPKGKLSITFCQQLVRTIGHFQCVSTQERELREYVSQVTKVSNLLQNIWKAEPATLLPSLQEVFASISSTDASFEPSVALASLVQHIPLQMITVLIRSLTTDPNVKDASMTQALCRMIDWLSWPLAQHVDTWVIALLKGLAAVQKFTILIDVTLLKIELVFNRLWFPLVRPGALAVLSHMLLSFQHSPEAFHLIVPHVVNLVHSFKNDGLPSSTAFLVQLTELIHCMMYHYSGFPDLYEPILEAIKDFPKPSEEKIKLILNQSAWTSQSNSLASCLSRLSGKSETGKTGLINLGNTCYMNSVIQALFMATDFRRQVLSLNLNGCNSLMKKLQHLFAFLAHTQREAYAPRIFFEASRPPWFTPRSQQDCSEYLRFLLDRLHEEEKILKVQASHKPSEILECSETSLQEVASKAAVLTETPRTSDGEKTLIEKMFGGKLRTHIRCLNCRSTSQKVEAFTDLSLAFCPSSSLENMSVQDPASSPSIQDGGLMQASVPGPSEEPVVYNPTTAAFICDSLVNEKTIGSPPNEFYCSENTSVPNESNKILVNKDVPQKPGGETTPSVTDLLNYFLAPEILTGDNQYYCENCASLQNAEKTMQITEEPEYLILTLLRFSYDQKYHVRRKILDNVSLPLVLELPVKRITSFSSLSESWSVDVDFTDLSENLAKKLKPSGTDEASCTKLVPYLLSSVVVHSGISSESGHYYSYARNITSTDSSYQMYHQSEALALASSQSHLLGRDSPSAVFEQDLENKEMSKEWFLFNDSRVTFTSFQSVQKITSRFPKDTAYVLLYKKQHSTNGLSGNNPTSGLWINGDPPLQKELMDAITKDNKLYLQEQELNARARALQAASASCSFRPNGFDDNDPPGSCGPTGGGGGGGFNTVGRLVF
Outline: as §1

USP39 = target: T3, USP39 (UniProt Q53GS9)
T3 sequence (whole entry): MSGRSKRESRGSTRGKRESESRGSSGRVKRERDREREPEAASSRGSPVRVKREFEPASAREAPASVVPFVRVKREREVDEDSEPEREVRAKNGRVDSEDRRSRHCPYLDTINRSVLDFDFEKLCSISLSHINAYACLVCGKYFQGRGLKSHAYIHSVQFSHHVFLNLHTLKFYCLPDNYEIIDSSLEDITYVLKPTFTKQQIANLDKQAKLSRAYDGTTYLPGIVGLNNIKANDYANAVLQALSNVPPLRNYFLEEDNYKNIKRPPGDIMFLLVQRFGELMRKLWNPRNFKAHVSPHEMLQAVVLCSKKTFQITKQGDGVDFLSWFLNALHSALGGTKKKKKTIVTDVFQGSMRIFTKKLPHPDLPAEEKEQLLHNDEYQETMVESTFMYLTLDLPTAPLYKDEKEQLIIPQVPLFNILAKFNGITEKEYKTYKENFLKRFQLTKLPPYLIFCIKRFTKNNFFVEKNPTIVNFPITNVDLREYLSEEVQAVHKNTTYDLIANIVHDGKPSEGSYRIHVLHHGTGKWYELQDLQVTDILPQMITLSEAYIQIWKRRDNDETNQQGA
Outline: as §1

USP4 = target: T4, USP4 (UniProt Q13107)
T4 sequence (whole entry): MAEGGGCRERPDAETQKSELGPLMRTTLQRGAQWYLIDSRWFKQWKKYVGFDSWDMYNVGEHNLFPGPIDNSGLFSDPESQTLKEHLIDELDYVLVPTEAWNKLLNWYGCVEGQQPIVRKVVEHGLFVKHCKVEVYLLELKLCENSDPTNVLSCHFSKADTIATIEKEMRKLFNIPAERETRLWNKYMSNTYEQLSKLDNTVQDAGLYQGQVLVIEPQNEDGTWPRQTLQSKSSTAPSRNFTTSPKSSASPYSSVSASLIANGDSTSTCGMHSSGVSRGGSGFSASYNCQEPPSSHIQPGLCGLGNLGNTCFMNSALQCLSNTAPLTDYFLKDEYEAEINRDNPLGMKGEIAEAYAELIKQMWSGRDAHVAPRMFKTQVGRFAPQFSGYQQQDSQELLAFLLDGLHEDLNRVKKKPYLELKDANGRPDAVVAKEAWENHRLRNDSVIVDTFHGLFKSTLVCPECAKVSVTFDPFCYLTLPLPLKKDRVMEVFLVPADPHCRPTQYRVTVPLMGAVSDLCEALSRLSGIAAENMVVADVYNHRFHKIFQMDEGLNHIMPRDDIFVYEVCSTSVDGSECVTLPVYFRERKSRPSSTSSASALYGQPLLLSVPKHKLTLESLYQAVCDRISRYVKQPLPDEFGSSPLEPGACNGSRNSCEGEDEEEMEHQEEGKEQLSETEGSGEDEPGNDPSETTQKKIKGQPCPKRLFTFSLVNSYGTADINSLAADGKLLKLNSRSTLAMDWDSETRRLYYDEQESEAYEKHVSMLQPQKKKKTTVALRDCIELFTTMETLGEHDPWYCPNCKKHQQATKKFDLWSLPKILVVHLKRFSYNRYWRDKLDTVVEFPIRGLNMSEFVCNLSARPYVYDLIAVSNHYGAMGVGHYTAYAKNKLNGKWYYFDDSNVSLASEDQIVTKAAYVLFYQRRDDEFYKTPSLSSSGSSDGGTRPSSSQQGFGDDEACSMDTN
Outline: as §1

Measured: log2 ratio of Biotin-Ahx-Ub-VS probe labelling

O=C(CCl)Nc1ccc(Cl)c(F)c1
inactive: USP34 -0.317 | USP36 -0.136 | USP38 -0.0529 | USP39 4.5e-05 | USP4 -0.159
